Source: PubChem BioAssay
Most compounds without a hit are left out; they make up all but 4.6% or so of the library.
TIM10 inh: growth inhibitors of TIM10 yeast strain; AID 463195; 1.4% of 330,000 active; S. cerevisiae TIM10 strain growth, BacTiter-Glo luminescence, 24 h; inhibition, % at 10 µM;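 active = inhibition of 40% or more at the single tested concentration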;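 note: wild-type TIM10 isogenic control strain grown at permissive 25 °C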
tim10-1 inh: growth inhibitors of tim10-1 mutant yeast; S. cerevisiae tim10-1 ts strain growth, BacTiter-Glo, 24 h; inhibition, % at 20 µM; 2.2% of 330,000 active; AID 463190;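 active = inhibition of at least 40%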;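 note: mutant grown at 25 °C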
NALP3 yeast inh: inhibitors of NALP3 inflammasome in yeast | Yeast reconstituted NLRP3/ASC/caspase-1, beta-gal luminescence, 24 h | inhibition, % at 10 µM | 0.39% of 330,000 active | AID 2825;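 active = inhibition of 50% or more; inactive = inhibition below 50%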
PfHsp90 yeast 2: growth inhibition of yeast expressing Plasmodium Hsp90 | AID 504621 | S. cerevisiae expressing PfHsp90, BacTiter-Glo ATP, 48 h; yeast lacking PDR1 and PDR3 efflux regulators | 0.32% of 310,000 active | inhibition, % at 9.4 µM;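 active = every replicate shows inhibition above about 80%, whatever the replicate mean, limit read from the data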
SKKanGAS inh: SKKanGAS growth inhibition; inhibition, % at 7.5 µM; S. pyogenes SKKanGAS, kanamycin growth, BacTiter-Glo, 6 h; 1.3% of 300,000 active;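 active = mean replicate score, as percent of positive control median, at least 50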;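 note: strain carries kanamycin resistance gene driven by streptokinase promoter and grows in 40 µg/ml kanamycin; loss of luminescence reflects streptokinase promoter inhibition or plain growth inhibition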
tim23-1 inh: inhibits growth of tim23-1 mutant yeast | inhibition, % at 20 µM | AID 463212 | S. cerevisiae tim23-1 growth, BacTiter-Glo luminescence, 24 h | 1.3% of 330,000 active;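 active = growth inhibition of the mutant yeast at or above 50%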;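 note: temperature-sensitive mutant grown at 25 °C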
tim23-1 conf: tim23-1 yeast growth inhibition, confirmed. 83% of 4,400 active. inhibition, % at 20 µM. shares compounds with tim23-1 inh. S. cerevisiae tim23-1 growth, BacTiter-Glo luminescence, 24 h;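 active = inhibition above about 39% in either of two replicate wells at 20 µM, limit read from the data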;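 note: temperature-sensitive tim23-1 mutant grown at 25 °C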
Each line names hits and unclear results; the compound was inactive in the other large screens (follow-up assays come after a bar, where shown).

Cc1nc(-c2ccc(NC(=O)c3ccccc3)cc2)cs1	tim23-1 inh 54 | tim23-1 conf 53
Cc1cc(C)c(OCC(=O)Nc2ccc(NC(=O)c3ccco3)cc2)c([N+](=O)[O-])c1	none (no result: TIM10 inh, tim10-1 inh, NALP3 yeast inh, SKKanGAS inh, tim23-1 inh)
Clc1ccc(-c2cn3cccnc3n2)cc1	tim23-1 inh 53 | tim23-1 conf inactive
O=C(CSc1ccc(C(F)(F)F)cn1)Nc1ccccc1	none
COc1cccc(N2CCN(Cc3nc(N)nc(Nc4ccccc4)n3)CC2)c1	none
Cc1ccc(C(=O)N2C(=O)C(c3ccccc3)Oc3ccccc32)cc1 (stereo not given)	tim23-1 inh 69 | tim23-1 conf 53
CCOc1cccc(C(=O)NC(=S)NCc2cccnc2)c1	none
CCCc1cc(=O)oc2cc(C)c(CN3CCCC3)c(O)c12	tim23-1 inh 58.7 (no result: PfHsp90 yeast 2) | tim23-1 conf 58.0
CCCN(CCC)CCN1C(=O)C2C(C(=O)Nc3cccc(SC)c3)C3C=CC2(O3)C1C(=O)NC1CCCCC1 (stereo not given)	none
O=C(Cc1ccc(-n2c(=O)[nH]c3ccsc3c2=O)cc1)N1CCN(c2ccc(Cl)cc2)CC1	none
Cc1ccc(S(=O)(=O)N2C[C@@H]3[C@H]4CC[C@H](C4)[C@@H]3[C@@H](C)[C@H]2C#N)cc1	tim23-1 inh 91 (no result: NALP3 yeast inh, SKKanGAS inh) | tim23-1 conf 40
CC1=NN(c2nc3ccccc3[nH]2)C(=O)C1Cc1ccccc1 (stereo not given)	SKKanGAS inh 89, tim23-1 inh 67 (no result: PfHsp90 yeast 2) | tim23-1 conf 56
COc1cc(C(=O)NCCC(=O)NC2CCCCCCC2)cc(OC)c1OC	tim23-1 inh 56 | tim23-1 conf inactive
Brc1ccc(-c2ccc(/C=N/Nc3nc(N4CCOCC4)nc(N4CCOCC4)n3)o2)cc1	none
Oc1cccc(/C=N/Nc2cccc3cccnc23)c1	tim23-1 inh 53.0 | tim23-1 conf 63.3
COc1ccccc1[C@H]1C(c2cccc(Cl)c2)=NN(c2ccccc2)[C@@H]1CO	tim23-1 inh 55.6 (no result: NALP3 yeast inh, SKKanGAS inh) | tim23-1 conf 39.6
Cc1cc(=O)oc2cc(OCC3CC(c4ccc(Cl)cc4)=NO3)ccc12 (stereo not given)	none
COc1ccc([N+](=O)[O-])cc1NC(=O)C1CCCN1S(=O)(=O)c1cccs1 (stereo not given)	none (no result: PfHsp90 yeast 2)
CC(OC(=O)c1cccc(-n2cnnn2)c1)C(=O)N(C)c1ccccc1 (stereo not given)	none
C[C@H]1CCC[C@@]2(O[C@H](CCO)C[C@@H](O)[C@@H]2O)O1	none (no result: PfHsp90 yeast 2)
O=C(COc1ccc(Br)cc1)NCCCNC(=O)c1ccncc1	none
Cc1ccc(NCc2ccc(O)c3ncccc23)cc1	none
Cc1cc(/C=C2\SC(=O)NC2=O)c(C)n1-c1ccc(N(C)C)cc1	none
COc1ccc(OC)c(N(CC(=O)N2CCOCC2)S(C)(=O)=O)c1	none
COC(=O)C1=C(C)N=c2s/c(=C/c3ccoc3)c(=O)n2C1c1ccccc1 (stereo not given)	tim23-1 inh 50.3 (no result: PfHsp90 yeast 2) | tim23-1 conf 50.0
CCSc1nc2sc3c(c2c(=O)[nH]1)CC(C)(CC)OC3 (stereo not given)	none (no result: PfHsp90 yeast 2)
Cc1ccc(/C=N/NC(=O)c2ccc(OC3CCCC3)cc2)o1	tim23-1 inh 58.5 | tim23-1 conf 54.5
OCCCNc1cc(-c2ccccc2)nc2cc(-c3ccc(F)cc3)nn12	tim23-1 inh 51 | tim23-1 conf 55
Cc1ccc(C(=O)OCC(=O)c2c[nH]c3ccccc23)cc1S(=O)(=O)N1CCOCC1	none (no result: SKKanGAS inh)
Cc1[nH]nc2c1C(c1ccc(-c3ccc(Cl)cc3)o1)C(C#N)=C(N)O2 (stereo not given)	none
O=C(NCC1CCCN1S(=O)(=O)c1cccs1)c1ccc([N+](=O)[O-])cc1 (stereo not given)	none
CCOC(=O)c1c(C)oc2c1c(C(c1ccccc1)N1CCOCC1)c(O)c1ccccc12 (stereo not given)	SKKanGAS inh 66.7, tim23-1 inh 66.2 (no result: PfHsp90 yeast 2) | tim23-1 conf 42.8
O=C(NCC(=O)N1CCN(c2ccccc2)CC1)c1ccco1	none
COc1ccc(OC)c(NC(=O)Nc2ccc(Cl)cc2)c1	tim23-1 inh 69 | tim23-1 conf 67
O=C(NC1=NCCS1)c1ccc([N+](=O)[O-])cc1Cl	none
